Assay [1] can be described thus: HepG2 liver cancer cell viability effects, profiling panel, resazurin fluorescence, 24 h, PK04 Diversity Set (AID 1172). Conditions: higher = more signal. (Alamar Blue is a resazurin reagent that responds to reducing activity.)
Assay [2] is described as follows: basal S. cerevisiae growth modulation, no modifier, primary screen, OD600, strain BY4716, 24 h, basal condition (AID 1173). Conditions: OD600, 24 h, higher = more signal, called active from +8 up or from −8 down.
Assay [3] in a line: MM1S myeloma cell viability, profiling panel, resazurin fluorescence, basal, 24 h, PK04 Diversity Set (AID 1174). The conditions noted are these: higher = more signal, called active from +8 up or from −8 down.
The target of assay [4] is Dihydroorotate dehydrogenase (quinone), mitochondrial (Plasmodium falciparum (isolate 3D7)) (UniProt Q08210). The assay is described as follows: PfDHODH enzyme inhibitors, primary screen, biochemical, C-terminal His tag, absorbance 600 nm (AID 1175).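 Further: recombinant parasite enzyme with a five histidine tag at its C terminus.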 The conditions noted are these: DCIP absorbance 600 nm, higher = more signal, called active from +8 up or from −8 down.
Dihydroorotate dehydrogenase (quinone), mitochondrial (Plasmodium falciparum (isolate 3D7)), sequence (Q08210 whole entry, looked up): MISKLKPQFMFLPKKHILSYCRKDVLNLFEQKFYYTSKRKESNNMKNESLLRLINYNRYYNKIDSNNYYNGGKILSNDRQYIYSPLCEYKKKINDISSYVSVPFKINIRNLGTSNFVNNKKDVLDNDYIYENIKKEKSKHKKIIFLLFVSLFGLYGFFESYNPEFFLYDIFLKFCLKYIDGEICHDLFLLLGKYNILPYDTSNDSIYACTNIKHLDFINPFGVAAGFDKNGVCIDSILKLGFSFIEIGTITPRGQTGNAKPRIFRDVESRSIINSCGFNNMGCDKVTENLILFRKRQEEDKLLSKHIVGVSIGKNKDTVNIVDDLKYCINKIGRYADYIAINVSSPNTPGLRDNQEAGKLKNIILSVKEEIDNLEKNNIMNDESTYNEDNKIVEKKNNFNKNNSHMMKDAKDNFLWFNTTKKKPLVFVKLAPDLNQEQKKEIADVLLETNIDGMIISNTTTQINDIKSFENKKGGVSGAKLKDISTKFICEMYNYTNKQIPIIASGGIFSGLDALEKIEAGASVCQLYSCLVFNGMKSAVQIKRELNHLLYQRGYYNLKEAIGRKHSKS
Assay [5] in a line: P. aeruginosa biofilm formation inhibitors, primary screen, strain PAO1, LB-PBS medium, absorbance 600 nm (AID 1176). Conditions: P. aeruginosa PAO1 growth/biofilm, A600, 12 h; higher = more signal.
A short description of assay [6]: S. cerevisiae RM11-1a growth modifiers, primary screen, strain RM11-1a, OD600, basal, 24 h (AID 1177).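 Further: cultures grown under basal conditions with no added stressor.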 Conditions: OD600, 24 h, higher = more signal, called active from +8 up or from −8 down.
Assay [7] is described as follows: E. coli acrAB mutant growth effects, primary screen, E. coli filamentation inducers, strain DRC39, OD650, 24 h (AID 1178).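 Further: growth measured as culture turbidity by optical density at 650 nm.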 The conditions noted are these: higher = more signal, called active from +8 up or from −8 down.
The nature of assay [8]: E. coli acrAB mutant growth effects, primary screen, E. coli filamentation inducers, strain DRC39, OD650, 48 h (AID 1179).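 Further: screen aims at cell division blockers that make cells filament.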 The conditions noted are these: E. coli DRC39 delta-acrAB growth, higher = more signal, called active from +8 up or from −8 down.
A short description of assay [9]: RPMI8226 myeloma cell viability, profiling panel, resazurin fluorescence, basal, 24 h, PK04 Diversity Set (AID 1180).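 Further: RPMI8826 multiple myeloma cell line at 5000 cells per well.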 The conditions noted are these: higher = more signal.
Assay [10] has as its target E3 ubiquitin-protein ligase XIAP (Homo sapiens) (UniProt P98170). The assay is described as follows: XIAP binders, primary screen, biophysical, small-molecule microarray, fluorescence 635 nm (AID 1181).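 Further: score merges 667 nm emission and signal to noise over triplicate slides.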 Conditions: small-molecule microarray binding, higher = more signal.
The test system of assay [11] is XIP peptide (Xip251-270) binding. The assay is described as follows: small-molecule binders of XIP peptide, primary screen, biochemical, small-molecule microarray, fluorescence 635/667 nm, 0.1 µg/mL protein (AID 1182). Conditions: fluorescent protein binding, 635 nm, higher = more signal, called active from +8 up or from −8 down.
A further assay concerns XIP peptide (Xip251-270). Description: small-molecule binders of XIP peptide, primary screen, biochemical, small-molecule microarray, fluorescence 635/667 nm, 0.5 µg/mL protein (AID 1183). The conditions noted are these: small-molecule microarray binding, fluorescence 635 nm; higher = more signal.
A short description of assay [12]: Plasmodium falciparum growth inhibition, primary screen, strain 3D7, DAPI fluorescence, 100 nL (AID 1184).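 Further: parasites grown inside human red blood cells in medium with human serum.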 The conditions noted are these: P. falciparum 3D7 growth, 3 d, higher = more signal.
The target in assay [13] is Homeobox protein Hox-A13 (Mus musculus) (UniProt Q62424). Description: inhibitors of HoxA13-DNA binding, primary screen, biochemical, fluorescence polarization, labeled oligonucleotide (AID 1185). The conditions noted are these: 15 min, higher = more signal, called active from +8 up or from −8 down. For orientation: Polarisation of emitted light reports the rotation of a fluorescent probe.
Homeobox protein Hox-A13 (Mus musculus), sequence (Q62424 whole entry, looked up): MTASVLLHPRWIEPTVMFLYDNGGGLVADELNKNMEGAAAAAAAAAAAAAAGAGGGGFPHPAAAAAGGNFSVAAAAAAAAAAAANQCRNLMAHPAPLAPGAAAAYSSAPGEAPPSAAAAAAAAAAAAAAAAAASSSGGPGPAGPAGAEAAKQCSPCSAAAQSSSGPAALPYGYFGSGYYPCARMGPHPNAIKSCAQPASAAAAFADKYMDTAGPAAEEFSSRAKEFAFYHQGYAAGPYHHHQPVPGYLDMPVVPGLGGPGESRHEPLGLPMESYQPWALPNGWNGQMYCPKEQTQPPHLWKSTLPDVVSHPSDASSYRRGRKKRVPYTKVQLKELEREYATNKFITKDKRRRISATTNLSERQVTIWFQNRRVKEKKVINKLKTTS

A short description of assay [14]: inhibitors of hydroxyurea-induced Chk1 phosphorylation, primary screen, imaging, HeLa, phospho-Chk1 antibody, percent positive cells (AID 1186). Conditions: hydroxyurea-induced phospho-Chk1 immunofluorescence imaging, higher = more signal.
Assay [15] is described as follows: inhibitors of hydroxyurea-induced Chk1 phosphorylation, primary screen, imaging, HeLa, phospho-Chk1 nuclear intensity (AID 1187). The conditions noted are these: hydroxyurea-induced phospho-Chk1 immunofluorescence imaging, higher = more signal.

Active and inactive are the calls of the source. Unless noted, how the calls were made is not given here.

E3 ubiquitin-protein ligase XIAP (Homo sapiens), sequence (P98170 whole entry, looked up): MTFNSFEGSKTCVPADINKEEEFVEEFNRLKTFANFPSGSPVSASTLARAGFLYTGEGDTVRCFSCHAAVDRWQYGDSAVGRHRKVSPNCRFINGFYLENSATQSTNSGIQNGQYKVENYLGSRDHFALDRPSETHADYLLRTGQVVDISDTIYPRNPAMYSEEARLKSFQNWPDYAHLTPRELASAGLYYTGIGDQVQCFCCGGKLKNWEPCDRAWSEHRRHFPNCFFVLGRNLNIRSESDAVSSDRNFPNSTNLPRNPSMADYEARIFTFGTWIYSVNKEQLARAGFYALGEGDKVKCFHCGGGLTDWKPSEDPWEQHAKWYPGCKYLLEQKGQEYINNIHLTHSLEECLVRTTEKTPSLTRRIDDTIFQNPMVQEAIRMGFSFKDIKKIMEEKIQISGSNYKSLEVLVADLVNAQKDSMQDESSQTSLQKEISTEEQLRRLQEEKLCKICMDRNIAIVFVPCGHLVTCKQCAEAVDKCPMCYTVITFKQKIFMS

For the compound `Cc1ccc(N2C(=O)c3ccccc3[C@](C)(C(=O)NCCCN(C)C)[C@@H]2c2ccc(CO)cc2)nc1`, the z-score in assay [1] is 0.218; in assay [2], -0.742 (inactive); in [3] it was -0.296 (inactive); in [5], 0.084 (inactive); in assay [6], -0.764 (inactive); in [7], -0.0003 (inactive). In addition, the z-score in assay [8] was -0.575 (inactive); in assay [9], -0.0858; in assay [12] it was 0.165; in assay [13] it was -2.55 (inactive); in assay [14], -0.229 (inactive); in [15], -0.321 (inactive). Besides, the composite z-score in assay [4] is 0.0135 (inactive); in assay [10], -0.158; in assay [11], 0.0854 (inactive); with XIP peptide (Xip251-270), -0.495.
Regarding `CO[C@H]1O[C@H](CO)[C@@H](OC(=O)Nc2ccc3c(c2)OCO3)[C@H](OC(=O)Nc2ccccc2-c2ccccc2)[C@H]1OC(=O)Nc1ccccc1-c1ccccc1`, the z-score in assay [1] was -2.5; in assay [2] it was 2.05 (inactive); in assay [3] it was -2.94 (inactive); in assay [5], 0.553 (inactive); in assay [6] it was 4.05 (inactive); in [7] it was 0.335 (inactive). Besides, the z-score is -0.303 (inactive) in assay [8]; -2.63 in assay [9]; -1.92 in assay [12]; -3.15 (inactive) in assay [13]; 0.0165 (inactive) in assay [14]; 0.444 (inactive) in assay [15]. Also, the composite z-score was 0.656 (inactive) in assay [4], 0.441 in assay [10], 0.667 (inactive) in assay [11] and 0.873 in the assay with XIP peptide (Xip251-270).
For `COC(=O)[C@H](Cc1ccccc1)N1CC2=CCCC=C[C@@H]2[C@H]1[C@H](O)Cc1ccccc1`, the z-score was 0.272 in assay [1]; -1.7 (inactive) in assay [2]; 0.612 (inactive) in assay [3]; -0.565 (inactive) in assay [5]; -0.77 (inactive) in assay [6]; -0.337 (inactive) in assay [7]. The z-score in [8] is -0.27 (inactive); in assay [9], 0.0722; in assay [12], -0.926; in assay [13], -6.25 (inactive); in [14], -0.359 (inactive); in assay [15], -0.685 (inactive). In addition, the composite z-score is -0.313 (inactive) in assay [4], 0.104 in assay [10], 0.444 (inactive) in [11] and -0.221 in the assay with XIP peptide (Xip251-270).
Regarding `C=CCC(OC(C)=O)[C@@H]1[C@@H](N(Cc2cc3ccccc3o2)C(=O)Cc2ccc(OC)cc2)c2cc(OCCCO)ccc2N1C(=O)c1ccc2ccccc2n1` (some centres not stated), the z-score in assay [1] was -1.11; in assay [2] it was -0.791 (inactive); in assay [3] it was 0.472 (inactive); in assay [5], 0.268 (inactive); in assay [6], -0.266 (inactive); in assay [7] it was 0.945 (inactive). Moreover, the z-score in assay [8] was 0.346 (inactive); in [9], -0.0391; in [12], -2.17; in assay [13], -2.1 (inactive); in [14] it was 0.16 (inactive); in assay [15], 0.158 (inactive). The composite z-score in assay [4] is 0.278 (inactive); in assay [10] it was -0.058; in assay [11], -0.206 (inactive); in the assay on XIP peptide (Xip251-270), -0.454.
Consider `CC[C@@H]1C=C(C(=O)O)[C@H](c2ccc(OC)cc2)N1S(=O)(=O)c1ccc(C)cc1`, for which the z-score is -0.896 in assay [1]; 0.77 (inactive) in assay [2]; -0.675 (inactive) in assay [3]; -0.281 (inactive) in assay [5]; -0.391 (inactive) in assay [6]; -0.826 (inactive) in assay [7]. The z-score in assay [8] is -0.521 (inactive); in [9] it was -1.16; in assay [12], 2.03; in [13] it was -2.62 (inactive); in [14] it was -0.745 (inactive); in assay [15], -1.26 (inactive). Also, the composite z-score in assay [4] was -1.09 (inactive); in [10], -0.0286; in assay [11], 1.98 (inactive); with XIP peptide (Xip251-270), 0.129.
As for `Cc1ccc(S[C@]2(C(=O)NCC(F)(F)F)CC(=O)N(Cc3ccccc3C(F)(F)F)[C@@H]2c2ccc(CO)cc2)cc1`, the z-score in [1] was -0.12; in [2], 0.0386 (inactive); in [3], -0.383 (inactive); in assay [5] it was 0.568 (inactive); in assay [6], -0.404 (inactive); in [7], 0.334 (inactive). Besides, the z-score in [8] was 0.2 (inactive); in assay [9] it was -0.754; in assay [12], 0.186; in assay [13], -1.74 (inactive); in [14] it was 0.145 (inactive); in assay [15], 0.518 (inactive). Moreover, the composite z-score is -0.631 (inactive) in assay [4], 0.0256 in assay [10], 0.859 (inactive) in [11] and 0.843 with XIP peptide (Xip251-270).
For `COC(=O)C1=CC(CCCO)=CC(c2cccs2)N(Cc2cc3c(cc2Br)OCO3)C=C1C(=O)OC` (configuration not stated), the z-score is -0.245 in [1]; -0.23 (inactive) in assay [2]; 0.182 (inactive) in [3]; 0.173 (inactive) in assay [5]; 1.92 (inactive) in assay [6]; 0.404 (inactive) in [7]. Moreover, the z-score in assay [8] was -0.372 (inactive); in assay [9], 0.365; in assay [12] it was -1.26; in assay [13], -4.49 (inactive); in assay [14] it was 0.132 (inactive); in assay [15] it was 0.454 (inactive). In addition, the composite z-score is -0.851 (inactive) in assay [4], 0.344 in assay [10], 1.07 (inactive) in assay [11] and 0.763 in the assay with XIP peptide (Xip251-270).

Source of the values: PubChem BioAssay.
